Sampled rows, rich in hits. Any-hit rate of the full collection: about 2.9%.
SKN-1 inh = C. elegans SKN-1 inhibition | C. elegans VP596 Pgst-4::GFP/RFP ratio, acrylamide-induced, 24 h | inhibition, % at 21.8 µM | 360,000 compounds, 0.49% hits;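 active = interference check ratio from 0.5 to 1.5 plus GFP to RFP signal ratio inhibition reaching or exceeding a fixed threshold, cut at about 30% in these data, passing the limit was not always enough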
PGE2 EP2 inh = EP2 receptor (human) inhibition; C6 glioma cells expressing human EP2, cAMP TR-FRET; cells stimulated with saturating PGE2; P43116; 260,000 compounds, 0.52% hits; inhibition, % at 25 µM;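 active = percent inhibition above 40 after rounding to a whole number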;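 also: rat C6 glioma host cells with rolipram phosphodiesterase inhibitor present; the protocol text gives 20 µM as final concentration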
Target sequence (P43116 whole entry, looked up): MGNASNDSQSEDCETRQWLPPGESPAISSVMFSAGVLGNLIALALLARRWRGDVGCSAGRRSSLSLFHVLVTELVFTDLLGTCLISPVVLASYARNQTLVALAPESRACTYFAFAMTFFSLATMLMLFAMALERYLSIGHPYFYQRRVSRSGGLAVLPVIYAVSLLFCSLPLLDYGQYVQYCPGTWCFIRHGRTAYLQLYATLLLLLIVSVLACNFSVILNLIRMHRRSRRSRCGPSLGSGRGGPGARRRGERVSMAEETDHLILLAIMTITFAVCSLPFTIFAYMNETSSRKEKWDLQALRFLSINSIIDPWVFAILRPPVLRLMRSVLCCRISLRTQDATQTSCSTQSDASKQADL
NR1D1 modulator = Rev-erb alpha (human) modulation; 370,000 compounds, 0.79% hits; AID 1259318; Rev-erbα–FITC-DNA binding, fluorescence polarization, 90 min; activity, % at 10 µM; P20393;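 active = activity above about 14%, limit read from the data; passing the limit was not always enough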;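 also: 0% = DMSO wells with 35 nM protein and 100% = DMSO wells with 750 nM protein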
EP2 modulator = modulates human prostaglandin E2 receptor EP2 signaling. P43116. EP2-expressing cells, cAMP HTRF FRET, PGE2 co-stimulation. induction, % at 25 µM. 260,000 compounds, 0.83% hits;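 active = compounds whose cAMP rise, as percent of the full-agonist control response, exceeds 60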;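 also: rat C6 glioma line stably carrying human EP2 under a CMV promoter; the protocol text gives 20 µM as final concentration; 100% = response of wells given 1 µM PGE2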
PG9 binder = PG9 antibody binding by small molecule; TR-FRET gp120-PG9 antibody binding; inhibition, % at 6.7 µM; 360,000 compounds, 0.43% hits; AID 624416; in the data active = inhibition above about 8.5%
RAM inhibit = inhibitors of the yeast RAM network | S. cerevisiae dse1pr::URA3 reporter, 5-FOA growth OD615, 2 d; analog-sensitive cbk1-as2 kinase mutant strain | inhibition, % at 50 µM | 190,000 compounds, 1.8% hits;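 active = inhibition above a set limit, 3 SD over mean compound inhibition, cut at about 8.4% in these data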;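 also: 0% = DMSO-only wells with no growth and 100% = 10 µM 1-NA-PP1 full growth; inhibition rescues growth on 5-FOA so higher OD means more RAM inhibition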
NR1D1 mod conf = Rev-erb alpha (human) modulation, hit confirmation; shares compounds with NR1D1 modulator; Rev-erb alpha FITC-DNA binding, fluorescence polarization, 90 min; activation, % at 25 µM; 3,000 compounds, 61% hits; AID 1259319;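 active = activation at or above a set limit, or at least 3 SD above the negative control mean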;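 also: 0% = 35 nM protein with DMSO and 100% = 750 nM protein high control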
RORg DNA counter = RORgamma DNA-binding activity, dose-response counter-screen; shares compounds with NR1D1 modulator; purified RORgamma protein-FITC-DNA binding, fluorescence polarization; IC50, µM; 910 compounds, 8% hits;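 active = Compounds whose fitted half-maximal concentration for disrupting protein-DNA binding is below 10 micromolar; the record names Rev-erb in its text, so the target is in doubt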
An asterisk follows results filed as active; i = inactive; / = no result shown.

SMILES	SKN-1 inh	PGE2 EP2 inh	NR1D1 modulator	EP2 modulator	PG9 binder	RAM inhibit	NR1D1 mod conf	others
O=S(=O)(c1ccccc1)c1cnn2c(C(F)(F)F)cc(-c3ccc(F)cc3)nc12	-13.1	6.5	23.6*	9.3	-0.5	4.8	-7.5
CC1CCCCN1Cc1nc2c(c(=O)n(C)c(=O)n2C)n1C(C)C (stereo not drawn)	/	8.5	/	6.1	/	/	/
CCOC(=O)c1c(NC(=O)COC(=O)c2ccc(O)cc2)sc(C(=O)NC)c1C	11.0	/	38.1*	/	-0.5	/	29.3*
Cc1cc(C)nc(NS(=O)(=O)c2ccc(N/C=C/C(=O)c3ccc(Cl)c(Cl)c3)cc2)n1	6.8	8.9	31.9*	-6.4	-4.3	4.3	19.1*
O=C(O)c1ccc2nc(-c3ccccc3)sc2c1	-7.3	8.1	1.3	-68.2	-1.0	0.1	/
CCCC(c1nnnn1Cc1ccco1)N(Cc1ccccc1)Cc1cc2cc(C)c(C)cc2[nH]c1=O (stereo not drawn)	/	9.0	/	24.7	/	/	/
CCOC(=O)c1ccccc1NC(=O)c1cncc(Br)c1	-9.7	13.2	93.8*	49.3	1.4	4.0	76.9*	RORg DNA counter=>40
S=c1nc(C2CCCCC2)[nH]c2ccccc12	-3.8	10.3	16.4*	13.6	8.2	0.1	12.7
CSc1ncc(-c2ccccc2)cn1	26.5	8.3	-1.7	9.8	0.1	-0.2	/
Cc1cc(Br)cn2c(Cc3ccccc3C(F)(F)F)c(-c3ccccc3)nc12	18.5	/	22.4*	/	1.1	/	11.4*
COc1cc(/C=C(\C#N)c2nc3ccccc3[nH]2)cc(OC)c1O	8.2	12.8	31.4*	1.6	-21.7	0.2	45.6*	RORg DNA counter=>40
COc1ccc(CCNC(=O)CCc2nc3sc4c(c3c(=O)[nH]2)CCCC4)cc1	12.8	/	-0.1	/	6.6	/	/
CSc1cc(CS(=O)(=O)c2ccccc2)nc(-c2ccccc2)n1	12.6	/	20.2*	/	-0.9	/	28.0*
O=C(Nc1ccc2c(c1)OCO2)c1ccccn1	3.4	/	-0.6	/	-1.5	/	/
COc1cccc(CNC(=O)Cn2nc(C)n3c(cc4occc43)c2=O)c1	/	5.3	/	-37.1	/	/	/
O=c1cc(CN(Cc2ccccc2)Cc2ccccc2)c2ccccc2o1	-0.2	/	22.1*	/	-0.7	/	9.0
COCCCN1C(=O)C(=O)/C(=C(\O)c2ccccc2)C1c1cccc2ccccc12 (stereo not drawn)	/	8.1	/	21.1	/	/	/
CCCOc1cccc(-c2nnc(NC(=O)c3ccco3)s2)c1	7.1	/	23.1*	/	0.7	/	5.1
COc1cc(CCC(=O)OCC(=O)NCC2CCCCC2)cc(OC)c1OC	-6.2	9.6	16.2*	-12.6	-1.3	-1.0	2.7
CC[C@@H](Cn1nc(-c2ccc(F)c(F)c2)ccc1=O)NC(=O)Cc1ccccc1F	/	6.4	/	-3.1	/	/	/
COc1ccc(C(=O)OCC(=O)c2cc(OC)ccc2OC)c(OC)c1	36.0	16.6	1.3	-22.8	2.7	2.2	/
Cc1nn(-c2ccccc2)c(Cl)c1/C=N/Nc1nncc(=O)[nH]1	-0.3	9.8	25.4*	5.5	-3.6	/	17.8
Nc1ccc(-c2c3ccc(=O)cc-3oc3cc(O)ccc23)cc1C(=O)O	-146.0	/	187.2*	/	-6.4	/	240.4*	RORg DNA counter=>40
CCC(C)(C)n1nnnc1C(C(C)C)N1CCN(Cc2ccc3c(c2)OCO3)CC1 (stereo not drawn)	/	11.1	/	-3.9	/	/	/
CC(C)c1cc(Br)ccc1OCCN1C(=O)NC(C)(C)C1=O	12.4	5.9	13.8*	15.9	-0.9	1.1	1.1
SMILES	SKN-1 inh	PGE2 EP2 inh	NR1D1 modulator	EP2 modulator	PG9 binder	RAM inhibit	NR1D1 mod conf	others
CC(=O)c1ccc(N2CCN(S(=O)(=O)c3ccc4c(c3)CC(C)N4C(=O)C3CC3)CC2)cc1 (stereo not drawn)	-11.1	/	30.8*	/	0.9	/	24.2*
Cc1oc2c(C)c3oc(=O)c4c(c3cc2c1C)CCC4	20.7	11.3	46.0*	9.9	0.6	1.9	9.0
Cc1cc(C)c2cc(C#N)c(SCC(=O)NCC3CCCO3)nc2c1 (stereo not drawn)	11.0	20.1	102.7*	8.3	0.2	3.1	87.5*	RORg DNA counter=i
CCN(CC)C(=O)CSc1nc(C)cc(-c2cccs2)c1C#N	17.8	12.9	77.8*	32.2	0.4	2.7	50.6*	RORg DNA counter=>40
CCOC(=O)C1=C(c2ccccc2)O/C(=C(\C(=O)OC)C(F)(F)F)S1	-5.8	12.3	25.1*	30.7	-2.7	11.2*	18.0*
COc1ccc(-c2nc3ccc(Br)cn3c2Cc2cccc(F)c2)cc1OC	11.5	/	17.5*	/	3.6	/	2.8
CCCCc1ccc(NC(=O)COC(=O)c2ccc3ncsc3c2)cc1	-1.7	/	17.1*	/	-1.3	/	-6.4
COc1cc2c(C)nc3c(c(C)nn3-c3ccccc3)c2cc1OC	3.1	0.8	20.8*	-8.5	-1.0	4.8	-2.9
C=CCSc1nc(N)c(C#N)c(-c2ccccc2)c1C#N	2.2	7.5	49.9*	8.5	3.9	3.7	32.1*	RORg DNA counter=>40
COC(CNC(=O)c1ccc2nc(-c3cccs3)c(-c3cccs3)nc2c1)OC	2.3	11.9	26.6*	18.4	-17.9	7.7	7.8
COc1ccc(/C(O)=C2/C(=O)C(=O)N(CCN(C)C)C2c2ccc(OC)c(OC)c2)cc1C (stereo not drawn)	/	15.7	/	5.3	/	/	/
O=C(COC(=O)[C@H](Cc1ccccc1)NC(=O)c1ccco1)Nc1ccccc1	10.7	/	2.3	/	1.0	/	/
COc1cc2c(cc1OC)-c1cc3ccc4c(c3c[n+]1CC2)OCO4	-3.6	36.6	26.8*	-12.9	-10.8	1.1	44.5*	RORg DNA counter=>40
CCOc1ccccc1NC(=O)CSC1=C(C#N)C(c2ccco2)C(C(=O)Nc2nc3ccccc3s2)=C(C)N1 (stereo not drawn)	9.1	12.1	66.1*	19.6	1.1	4.8	54.3*	RORg DNA counter=>40
Cc1cc(C)nc(N2CCN(CC(O)c3ccc4c(c3)CC(C)O4)CC2)n1 (stereo not drawn)	/	3.7	/	-61.0	/	/	/
Cc1cccc(C)c1NCc1nnc(SCC(=O)Nc2sc3c(c2C#N)CCCC3)n1C	/	9.6	/	-37.2	/	/	/
CCCn1c(=O)c(C(=O)NCCc2ccccc2)c(O)c2ccccc21	18.6	/	1.1	/	-1.4	/	/
O=C(CN1C(=O)c2ccccc2C1=O)N1CCN(c2nnc(-c3ccccc3)c3ccccc23)CC1	0.2	16.7	29.5*	16.1	5.4	3.3	7.8
COc1cc2c(cc1CN(CCCN1CCOCC1)Cc1ccc(C)o1)OCO2	/	6.2	/	-9.4	/	/	/
CCOC(=O)c1nn(-c2ccc(F)cc2)c(=O)cc1OCC(=O)Nc1ccc(F)c(F)c1	0.7	/	170.0*	/	-1.2	/	128.7*	RORg DNA counter=i
CCOC(=O)CNC(=O)CSc1nc2c(C)cccc2cc1CC	-0.2	16.1	-2.2	55.9	4.6	2.2	/
COc1ccc(-n2nc(C(=O)Nc3ccc4c(c3)OCO4)c3c4ccccc4n(C)c3c2=O)cc1	8.0	10.6	-3.1	/	1.2	/	/
CC(=O)Nc1ccc2ccc3cccc4ccc1c2c34	6.4	4.9	33.0*	-63.7	-10.9	0.2	28.4*
Cc1ccc(NC(=S)N(CCO)Cc2cc3ccc(C)c(C)c3[nH]c2=O)c(C)c1	/	14.3	/	-72.9	/	/	/

Screening data as filed in PubChem BioAssay.
